For experiment [1], the target named is Lysosomal acid glucosylceramidase (Homo sapiens) (UniProt P04062). Nature of the experiment: Glucocerebrosidase-p2 (AID 348; in the data active = potency below about 10 µM; note: potency is the fitted concentration of half-maximal effect). The conditions noted are these: purified GBA, blue fluorogenic substrate, 40 min. Put shortly:
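Normal human glucocerebrosidase (0.2 nM) with blue fluorogenic substrate (80 uM final) in citrate/phosphate pH 5.9 with 10mM sodium taurocholate, 0.01% tween-20; 40 min RT, NaOH/glycine stop; fluorescence Ex 365/Em 440; AC50 from a titration from 0.6 nM upwards.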

Experiment [2] in a line: AP1 Signaling Pathway (AID 357). Note: % is set by controls: 0 for no effect and ±100 for the full control effect. The conditions noted are these: ME-180 AP-1-bla reporter, EGF-induced, beta-lactamase ratio, 5 h. The gist of the method: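 Read-out was the 460nm/530nm emission ratio (excitation 405nm) after CCF4 loading for 2.5 hours at room temperature. Cells carried an AP-1-driven beta-lactamase reporter, were stimulated with EC50 EGF plus compound for 5 hours, and AC50 values came from titrations.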

The target in experiment [3] is Cytochrome P450 1A2 (Homo sapiens) (UniProt P05177). Nature of the experiment: p450-cyp1a2 (AID 410; calls by dose curve; note: potency is the fitted concentration of half-maximal effect;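 for activity change, negative = inhibition: -100% = full effect of reference inhibitor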). The conditions noted are these: recombinant CYP1A2, luciferin-ME demethylation, luminescence; series mostly up to 57 µM. The gist of the method:
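Read-out is luminescence from luciferin produced by CYP1A2 demethylation of Luciferin-ME (100uM, at Km). Detection reagent stopped the 60 min NADPH-dependent reaction; signals were normalized to 57 uM furafylline.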

Experiment [4] is described as follows: Stat Signaling Pathway (AID 446).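 Note: ME-180 cervical cancer cells given 40 pM IL-6 alongside compound; SIE-controlled beta-lactamase reporter measured as 460/530 nm FRET emission ratio; % is set by controls: 0 for no effect and ±100 for the full control effect.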 The conditions noted are these: ME-180 (cervical carcinoma) SIE beta-lactamase reporter, IL-6 stimulated, 5 h. Put shortly: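 Overnight-plated ME-180 cells bearing a STAT Inducible Element beta-lactamase reporter; 5 h co-exposure to compound and 40 pM IL-6; values normalized to 300 pM IL-6 and 125 nM JAK inhibitor controls.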
Experiment [5] has as its target Glucocorticoid receptor (Homo sapiens) (UniProt P04150). Nature of the experiment: GR-GFP Redistribution (AID 450;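 active = compounds whose dose series gives a full or clear partial fitted curve of increased nuclear translocation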; note: potency is the fitted concentration of half-maximal effect). The conditions noted are these: U2OS GR-GFP nuclear translocation, laser cytometry, 2 h.
Experiment [6] shares this target. Nature of the experiment: GR-EFC Redistribution (AID 451; calls by dose curve; note: potency is the fitted concentration of half-maximal effect). The conditions noted are these: CHO-K1 GR-EFC translocation, beta-gal luminescence, 2 h. Put shortly:
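CHO-K1 cells expressing nuclear EA and GR-ED fragments of b-gal; compounds titrated up to 46 uM final, 2 h at 37 C. GR nuclear translocation read as complemented b-gal luminescence after 1 h RT detection.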

In experiment [7] the target is Mitogen-activated protein kinase 10 (Mus musculus) (UniProt Q61831). Nature of the experiment: JNK3 AlphaScreen Assay (AID 530).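 Note: kinase came from lysate of stimulated human HepG2 cells; signal reports phosphorylation of biotinylated GST-cJun 1-79 at Ser73 with 10 µM ATP; % is set by controls: 0 for no effect and ±100 for the full control effect.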 The conditions noted are these: JNK3 lysate, c-Jun phosphorylation; series mostly up to 57.1 µM. Put shortly: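 HepG2 lysate (IL-1b/TNFa pre-activated) + biotin-GST-cJun 1-79 + anti-pSer73 cJun; cpd titration, 15 min RT; ATP 10 uM start; Tris pH 7.6, MgCl2, DTT, vanadate; beads in EDTA buffer; AlphaScreen.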
For orientation: Alpha assays give light when donor and acceptor beads are brought close together.

A short description of experiment [8]: Cell Viability - BJ (AID 421; calls by dose curve;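 note: potency is the fitted concentration of half-maximal effect; cells exposed to compound for 40 hours at 37 °C before readout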). The conditions noted are these: BJ fibroblast viability, qHTS. The gist of the method: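 Quantitative HTS: ATP depletion in BJ cells after 40 hr compound exposure in complete culture medium, detected with CellTiter-Glo; AC50 from standard Hill fits.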
(Quantitative high-throughput screening tests each substance at several concentrations.)

Experiment [9] is described as follows: Cell Viability - Jurkat (AID 426;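 active = dose-dependent loss of cell ATP signal giving a full or clear fitted curve, ranked by lower potency value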;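 note: potency is the fitted concentration of half-maximal effect; cells exposed to compound for 40 hours at 37 °C before ATP read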). The conditions noted are these: qHTS. The gist of the method:
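Cytotoxicity was scored as loss of cellular ATP, measured by luciferase-based luminescence, in Jurkat clone E6-1 cells after 40 h compound treatment; tamoxifen and doxorubicin served as positive controls.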

Experiment [10] can be described thus: Cell Viability - Hek293 (AID 427;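 active = compounds whose dose-response curve shows a full or clear partial loss of cell viability, called from curve shape rather than a numeric limit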;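 note: potency is the fitted concentration of half-maximal effect; cells exposed to compound for 40 hours at 37 °C before reading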). The conditions noted are these: qHTS. The gist of the method:
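AC50 values derive from Hill-modelled concentration-response of ATP-based luminescence, normalized between DMSO-only and 100 uM tamoxifen controls. Cells were exposed in complete culture medium for 40 hr at 37 °C before detection.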

Experiment [11] can be described thus: Cell Viability - HepG2 (AID 433; calls by dose curve;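 note: potency is the fitted concentration of half-maximal effect; potency for ATP loss meaning cytotoxicity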). The conditions noted are these: qHTS. The gist of the method:
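HepG2 hepatocellular carcinoma cells (1500/well) were treated with compounds for 40 h at 37 °C in complete medium; intracellular ATP was read by CellTiter-Glo luminescence. Data were normalized to DMSO and 100 uM tamoxifen, and AC50 came from Hill fits.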

The nature of experiment [12]: Cell Viability - MRC5 (AID 434; calls by dose curve;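 note: potency is the fitted concentration of half-maximal effect; potency reflects cytotoxicity seen as loss of intracellular ATP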). The conditions noted are these: MRC5 lung fibroblast viability, qHTS. The gist of the method:
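ATP luminescence read-out (CellTiter-Glo, 20 min RT) after 40 hr, 37 °C compound exposure of 1500 MRC5 cells/well. Data normalized to DMSO (basal) and 100 uM tamoxifen (100% inhibition); AC50 from standard Hill equation.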

Experiment [13] is described as follows: Cell Viability - SK-N-SH (AID 435; calls by dose curve;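 note: potency is the fitted concentration of half-maximal effect; compound exposure lasted 40 h at 37 °C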). The conditions noted are these: SK-N-SH neuroblastoma cell viability qHTS. Put shortly:
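SK-N-SH human neuroblastoma cells (1500/well) were exposed to compounds in complete medium for 40 h at 37 °C, and intracellular ATP was then measured by CellTiter-Glo luminescence. AC50 was taken from Hill fits, normalized to DMSO and 100 uM tamoxifen.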

Experiment [14] is described as follows: Cell Viability - N2a (AID 540; active = well fitted curve in the direction sought with a large enough effect; an effect the other way counts as inactive or inconclusive; note: potency is the fitted concentration of half-maximal effect; nearly all actives have a fitted effect of over 45% in size). The conditions noted are these: N2a mouse neuroblastoma cell viability; activity change, negative = cytotoxicity: at 92.2 µM (top of the series). The gist of the method:
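In this qHTS cytotoxicity screen, ATP-dependent luciferase luminescence reports viable N2a cells after a 40 hr compound exposure in complete culture medium. Potencies are AC50 values from standard Hill equation fits.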

Experiment [15] is described as follows: Cell Viability - NIH 3T3 (AID 541; active = well fitted curve in the direction sought with a large enough effect; an effect the other way counts as inactive or inconclusive; note: potency is the fitted concentration of half-maximal effect; nearly all actives have a fitted effect of over 25% in size). The conditions noted are these: NIH 3T3 cell viability, qHTS; activity change, negative = cytotoxicity: at 92.2 µM (top of the series). The gist of the method:
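In this cytotoxicity screen, acute toxicity is scored as an ATP drop measured by CellTiter-Glo in NIH 3T3 fibroblasts following a 40 hr, 37 °C incubation with compound.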

Experiment [16] in a line: Cell Viability - HUV-EC-C (AID 542; active = well fitted curve in the direction sought with a large enough effect; an effect the other way counts as inactive or inconclusive; note: potency is the fitted concentration of half-maximal effect; nearly all actives have a fitted effect of over 35% in size). The conditions noted are these: HUV-EC-C endothelial cell viability, qHTS; series mostly up to 92.2 µM. Put shortly: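 Concentration-dependent ATP loss in HUV-EC-C cells is the measure. Exposure lasts 40 hr at 37 °C; luminescence follows CellTiter-Glo addition, and Hill fits give AC50.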
Experiment [17] can be described thus: Cell Viability - H-4-II-E (AID 543; active = well fitted curve in the direction sought with a large enough effect; an effect the other way counts as inactive or inconclusive; note: potency is the fitted concentration of half-maximal effect; nearly all actives have a fitted effect of over 35% in size). The conditions noted are these: H-4-II-E rat hepatoma viability; series mostly up to 92.2 µM. Put shortly: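 AC50 from Hill-modelled qHTS concentration-response curves. H-4-II-E rat hepatoma cells in complete medium, 40 hr exposure at 37 °C, viability by CellTiter-Glo ATP luminescence.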
Experiment [18] in a line: Cell Viability - SH-SY5Y (AID 544; active = well fitted curve in the direction sought with a large enough effect; an effect the other way counts as inactive or inconclusive; note: potency is the fitted concentration of half-maximal effect; nearly all actives have a fitted effect of over 55% in size). The conditions noted are these: SH-SY5Y neuroblastoma cell viability; viability change, negative = cytotoxic: at 92.2 µM (top of the series). The gist of the method: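 Quantitative HTS in SH-SY5Y neuroblastoma cells, 40 hr treatment at 37 °C, ATP content by luciferase luminescence; AC50 from Hill fits.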
Experiment [19] can be described thus: Cell Viability - Renal Proximal Tubule (AID 545; active = well fitted curve in the direction sought with a large enough effect; an effect the other way counts as inactive or inconclusive;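 note: 0% = DMSO only and -100% = 100 µM tamoxifen; nearly all actives have a fitted effect of over 40% in size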). The conditions noted are these: renal proximal tubule cells viability, primary cells of rat origin; activity change, negative = cytotoxicity: at 91.7 µM (top of the series). Put shortly: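 Primary rat renal proximal tubule cells (1000/well) were treated with compounds for 40 hr at 37 °C in complete medium. Intracellular ATP was measured by CellTiter-Glo luminescence, and AC50 values came from Hill-equation fits of concentration-response data.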

A short description of experiment [20]: NFAT Signaling Pathway (AID 444).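 Note: carbachol stimulus at about its EC50 of 1 µM final; % is set by controls: 0 for no effect and ±100 for the full control effect.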 The conditions noted are these: Jurkat NFAT-bla M1, carbachol, beta-lactamase ratio, 5 h; at 38 µM (top of the series) unless noted. The gist of the method:
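Jurkat cells with NFAT-driven β-lactamase reporter and co-expressed M1 receptor, stimulated with carbachol (final 1 uM, ~EC50), compound titration, 5 h at 37 °C. CCF4 loaded 1 h at RT; 460/530 nm ratio gave %activity and AC50.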

The record followed here is PubChem BioAssay (NCATS).

Several values for one entry are separate records, joined by “and”; a condition that tells them apart may be missing. Identical values can stand only once. Inconclusive results are not listed. Some structures have more than one record in an assay (separate samples or runs), and their calls can disagree. Activity calls are given as the source filed them. Unless noted, calls come from the whole dose curve; as a rule, active = well fitted curve in either direction with a large enough effect (not every such curve was filed as active); inconclusive = small, poorly fitted or top-dose-only effect, or another doubt; inactive = flat fitted curve, though single readings scatter.

Sequence of Glucocorticoid receptor (Homo sapiens) (P04150 whole entry, looked up): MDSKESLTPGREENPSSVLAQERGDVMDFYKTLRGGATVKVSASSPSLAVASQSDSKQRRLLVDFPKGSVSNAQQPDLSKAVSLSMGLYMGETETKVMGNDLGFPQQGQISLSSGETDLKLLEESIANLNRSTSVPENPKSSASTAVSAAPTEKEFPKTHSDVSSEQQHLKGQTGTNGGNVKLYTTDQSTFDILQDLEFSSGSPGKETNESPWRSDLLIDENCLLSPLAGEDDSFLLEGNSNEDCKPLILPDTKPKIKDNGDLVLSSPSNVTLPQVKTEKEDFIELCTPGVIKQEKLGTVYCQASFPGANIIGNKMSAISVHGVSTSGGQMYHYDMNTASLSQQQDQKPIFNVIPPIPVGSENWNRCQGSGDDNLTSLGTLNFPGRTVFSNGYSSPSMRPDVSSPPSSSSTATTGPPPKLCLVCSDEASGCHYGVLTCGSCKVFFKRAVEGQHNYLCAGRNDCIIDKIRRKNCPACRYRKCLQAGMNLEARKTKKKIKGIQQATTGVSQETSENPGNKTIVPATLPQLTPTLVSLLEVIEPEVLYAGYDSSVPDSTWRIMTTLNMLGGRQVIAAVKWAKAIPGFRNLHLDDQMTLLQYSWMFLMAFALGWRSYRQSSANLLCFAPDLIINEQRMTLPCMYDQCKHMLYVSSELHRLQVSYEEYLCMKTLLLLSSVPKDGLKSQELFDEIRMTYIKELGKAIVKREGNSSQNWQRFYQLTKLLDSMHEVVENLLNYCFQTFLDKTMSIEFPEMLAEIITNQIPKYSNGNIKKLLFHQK
Sequence of Cytochrome P450 1A2 (Homo sapiens) (P05177 whole entry, looked up): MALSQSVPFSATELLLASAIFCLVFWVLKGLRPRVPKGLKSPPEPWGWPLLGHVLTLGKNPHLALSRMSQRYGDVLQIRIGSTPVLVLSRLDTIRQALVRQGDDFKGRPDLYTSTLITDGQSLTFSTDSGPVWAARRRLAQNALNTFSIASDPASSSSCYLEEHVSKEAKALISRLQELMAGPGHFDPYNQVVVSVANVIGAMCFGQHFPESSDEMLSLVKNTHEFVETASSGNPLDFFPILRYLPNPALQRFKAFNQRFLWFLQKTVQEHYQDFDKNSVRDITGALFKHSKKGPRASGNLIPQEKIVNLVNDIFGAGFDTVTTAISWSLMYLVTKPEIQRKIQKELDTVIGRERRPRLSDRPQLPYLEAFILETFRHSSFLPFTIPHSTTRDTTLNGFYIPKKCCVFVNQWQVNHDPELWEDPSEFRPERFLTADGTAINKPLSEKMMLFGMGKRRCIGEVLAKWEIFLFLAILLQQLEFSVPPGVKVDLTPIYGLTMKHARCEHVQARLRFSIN
Sequence of Lysosomal acid glucosylceramidase (Homo sapiens) (P04062 whole entry, looked up): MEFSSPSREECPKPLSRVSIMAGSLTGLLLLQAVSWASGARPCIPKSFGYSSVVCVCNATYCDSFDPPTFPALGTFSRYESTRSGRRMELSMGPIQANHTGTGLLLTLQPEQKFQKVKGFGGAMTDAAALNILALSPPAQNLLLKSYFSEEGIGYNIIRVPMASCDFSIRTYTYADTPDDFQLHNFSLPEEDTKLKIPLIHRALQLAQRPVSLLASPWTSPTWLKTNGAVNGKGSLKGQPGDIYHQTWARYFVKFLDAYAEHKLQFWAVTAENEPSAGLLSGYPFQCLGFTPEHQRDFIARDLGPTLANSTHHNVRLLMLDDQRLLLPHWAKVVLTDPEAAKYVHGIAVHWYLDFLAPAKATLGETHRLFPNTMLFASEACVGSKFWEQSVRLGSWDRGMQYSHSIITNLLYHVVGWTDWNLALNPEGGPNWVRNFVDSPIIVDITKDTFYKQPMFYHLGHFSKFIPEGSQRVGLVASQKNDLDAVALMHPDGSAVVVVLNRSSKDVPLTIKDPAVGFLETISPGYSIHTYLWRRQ

With `NCCSSCCN`, the Potency was > 11.4 µM (inactive) in experiment [1]; > 46 µM (inactive) in experiment [5]; > 46 µM (inactive) and > 9.22 µM (inactive) in experiment [6]. Moreover, the figures for the activity change, negative = inhibition in experiment [2] (at 7.69 µM (top of the series)) and in [2] (at 38 µM (top of the series)) were -2.06% (inactive) and -9.31% (inactive), respectively. Moreover, the Potency result in [3] and in experiment [7] was “inactive” throughout. Further, the activity, negative = inhibition is -10% (inactive) in experiment [4] (at 7.69 µM (top of the series)) and -21.5% (inactive) in [4] (at 38 µM (top of the series)).
Regarding `c1cnc2c(c1)ccc1cccnc12`, the Potency was > 11.4 µM (inactive) in [1]; 3.98 µM (active) and 2 µM (active) in experiment [3]; > 92 µM (inactive) in experiment [8]; 8.24 µM (active) in experiment [9]; 2.4 µM (active) in experiment [10]; 4.55 µM (active) in [11]. Also, the Potency in experiment [12] is > 92 µM (inactive); in [13] it was 3.86 µM (active); in [5], > 46 µM (inactive); in [6], > 46 µM (inactive) and > 9.22 µM (inactive); in experiment [14], 3.98 µM (active); in experiment [15] it was 2.51 µM (active). The Potency in experiment [16] was 12.6 µM (active); in [17], 2.51 µM (active); in experiment [18], 5.01 µM (active). Also, the figures for the activity change, negative = inhibition in [2] (at 7.69 µM (top of the series)) and in experiment [2] (at 38 µM (top of the series)) were -13.2% (inactive) and 0.206% (inactive), respectively. In addition, in experiment [4] (at 38 µM (top of the series)), the activity, negative = inhibition is -9.47% (inactive). The Potency entry in [7] is “inactive”. Further, in experiment [19], the activity change, negative = cytotoxicity is -87.9% (active).
For the compound `CC(C)Cc1ccc([C@H](C)C(=O)O)cc1`, the activity change, negative = inhibition in [2] (at 17.2 µM (top of the series)) is -1.53% (inactive); in [2] (at 38 µM (top of the series)), -1.91% (inactive) and 13.2% (inactive). In addition, the Potency entry in experiment [3] and in [7] was “inactive” throughout. Also, the activity, negative = inhibition in experiment [4] (at 17.2 µM (top of the series)) is -0.514% (inactive); in experiment [4] (at 38 µM (top of the series)) it was -0.822% (inactive) and 26.9% (inactive). Also, the Potency in [5] was > 46 µM (inactive) and > 20.6 µM (inactive); in [6], > 46 µM (inactive) and > 20.6 µM (inactive).
`CN1[C@@H]2CC[C@H]1CC(OC(c1ccccc1)c1ccccc1)C2` (some centres undefined): the Potency is > 11.4 µM (inactive) in experiment [1]; > 46 µM (inactive) in experiment [5]; > 46 µM (inactive) and > 9.22 µM (inactive) in [6]. The activity change, negative = inhibition in [2] (at 7.69 µM (top of the series)) is 12.3% (inactive). In addition, the Potency result in experiment [3] and in [7] was “inactive” in each case. For the same compound, the activity, negative = inhibition in experiment [4] (at 7.69 µM (top of the series)) is 0.0599% (inactive); in experiment [4] (at 38 µM (top of the series)), -14.8% (inactive).
As to `O=C(O)CC[C@@H](C(=O)O)N1C(=O)c2ccccc2C1=O`, the Potency in [1] is > 11.4 µM (inactive); in [5] it was > 46 µM (inactive). In addition, the activity change, negative = inhibition in experiment [2] (at 7.69 µM (top of the series)) is -7.49% (inactive); in [2] (at 38 µM (top of the series)) it was 3.98% (inactive). The Potency entry in experiment [3] and in [7] was “inactive” each time. Besides, the activity, negative = inhibition in [4] (at 7.69 µM (top of the series)) is 3.89% (inactive); in experiment [4] (at 38 µM (top of the series)), 0.0495% (inactive).
Turning to `C[N+]1(C)CCC(OC(=O)C(c2ccccc2)c2ccccc2)CC1`, the figures for the activity change, negative = inhibition in experiment [2] (at 38 µM (top of the series)) and in experiment [20] were 10.3% (inactive) and -75% (active), respectively. The Potency in experiment [3] is 10 µM (active) and inactive; in experiment [5], > 46 µM (inactive). Also, the activity, negative = inhibition in [4] (at 38 µM (top of the series)) was 22.3% (inactive). Further, the Potency result in experiment [7] was “inactive”.
